GALK inh: galactokinase (human) inhibition. Purified GALK, Kinase-Glo residual ATP luminescence. Potency, µM (series often up to 57.5 µM), without a hit: top-dose activity change, negative = inhibition, usual class: inhibitors. AID 1868. P51570. 0.007% of 270,000 active; active = well fitted curve in the direction sought with a large enough effect; inconclusive = small, poorly fitted or top-dose-only effect, or another doubt; inactive = no such curve, though single readings can be large; an effect the other way counts as inactive or inconclusive; note: potency is the fitted concentration of half-maximal effect; % is set by controls: 0 for no effect and ±100 for the full control effect
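Galactose (100 uM) and ATP (35 uM) were turned over by 5 nM GALK for 1 h at RT. Kinase-Glo Plus then converted the remaining ATP into a luminescent signal.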
VDR inh: inhibitors of human vitamin D receptor; Potency, µM, inactives show max response, negative = inhibition, most hits filed as inhibitors; P11473; AID 504847; 0.93% of 400,000 active; VDR-SRC2-3 peptide fluorescence polarization, 2 h; active = well fitted curve in the direction sought with a large enough effect; inconclusive = small, poorly fitted or top-dose-only effect, or another doubt; inactive = no such curve, though single readings can be large; an effect the other way counts as inactive or inconclusive; note: potency is the fitted concentration of half-maximal effect; % is set by controls: 0 for no effect and ±100 for the full control effect
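Inhibition of the VDR/SRC2-3 peptide interaction is quantified by fluorescence polarization. Compounds (23 nl, pintool) incubate with the reagents for 2 hours at ambient room temperature.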
USP1 inh: inhibitors of human USP1/UAF1 deubiquitinase; O94782; recombinant USP1/UAF1, Ub-Rhodamine cleavage fluorescence; Potency, µM (doses to about 57.1 µM), for the others: at the highest dose activity change, negative = inhibition, hits mostly inhibitors; 0.23% of 390,000 active; AID 743255; active = well fitted curve in the direction sought with a large enough effect; inconclusive = small, poorly fitted or top-dose-only effect, or another doubt; inactive = no such curve, though single readings can be large; an effect the other way counts as inactive or inconclusive; note: potency is the fitted concentration of half-maximal effect; % is set by controls: 0 for no effect and ±100 for the full control effect; nearly all actives have a fitted effect of over 60% in size
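USP1/UAF1 complex at 1 nM was preincubated with compound for 15 min at room temperature, then Ub-Rho substrate (150nM final) was added. Fluorescence (480/540 nm) was read kinetically, 6 reads every 60 seconds.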
Coupling enz: counter-screen for Giardia aldolase inhibitors: coupling enzyme system. 0.67% of 290,000 active. coupling enzyme system counterscreen, AmpLite Red fluorescence. activity change, negative = inhibition, % at 58.2 µM, hits read low; in the data active = activity change below about -30%; note: % is set by controls: 0 for no effect and ±100 for the full control effect
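Counterscreen lacking aldolase: glyceraldehyde-3-phosphate coupling-enzyme reagent preincubated 10 min at RT with compound (at 57.5 uM final), then substrate/coupling system with AmpLite Red added; fluorescence read at 525/598 nm after 20 min RT.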
PLK1 PBD inh: blocks phosphopeptide binding to human PLK1 polo-box domain | Plk1 PBD binding of FITC phosphopeptide, fluorescence polarization | Potency, µM, without a hit: max response, negative = inhibition, usual class: inhibitors | 2.8% of 360,000 active | AID 720504; active = well fitted curve in the direction sought with a large enough effect; inconclusive = small, poorly fitted or top-dose-only effect, or another doubt; inactive = no such curve, though single readings can be large; an effect the other way counts as inactive or inconclusive; note: potency is the fitted concentration of half-maximal effect; series mostly up to about 57 µM; % is set by controls: 0 for no effect and ±100 for the full control effect; nearly all actives have a fitted effect of over 65% in size
USP2a block: blocks human ubiquitin-specific protease USP2a | O75604 | USP2 core, Ub-CHOP2 coupled fluorogenic reporter, 485/531 | Potency, µM (series often up to 38.3 µM), for the others: at the top dose activity change, negative = inhibition, usual class: inhibitors | 0.01% of 330,000 active | AID 463254; active = well fitted curve in the direction sought with a large enough effect; inconclusive = small, poorly fitted or top-dose-only effect, or another doubt; inactive = no such curve, though single readings can be large; an effect the other way counts as inactive or inconclusive;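 note: potency is the fitted concentration of half-maximal effect; plate controls were DMSO wells for no effect and full inhibition by NEM control for full effect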
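Deubiquitinase activity read as fluorescence (485/531 nm) after Ub-CHOP2 cleavage activates the enterokinase reporter on its substrate; USP2 core 10nM, Ub-CHOP2 and substrate 25nM each, 30min compound preincubation then 60min RT; data normalized to NEM, curves fitted.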
Casp1 catalase: caspase-1 inhibition with catalase present; caspase-1 Ac-WEHD-AFC fluorescence rate, catalase buffer; 30 tested, under 10 active; Potency, µM (doses to about 57.5 µM), for the others: top-dose activity change, negative = inhibition, most hits filed as inhibitors; shares compounds with Coupling enz
CASP1 inh CRC: confirmation of allosteric or competitive inhibitors of human caspase-1; shares compounds with Coupling enz; purified caspase-1, fluorogenic substrate cleavage; Potency, µM (highest dose often 57.5 µM), inactives show top-dose activity change, negative = inhibition, most hits filed as inhibitors; 20% of 60 active
Casp7 confirm: confirmation of allosteric or competitive inhibitors of human caspase-7; recombinant caspase-7, fluorogenic substrate cleavage; Potency, µM (doses to about 57.5 µM), for the others: at the highest dose activity change, negative = inhibition, most hits filed as inhibitors; 60 tested, under 10 active; shares compounds with Coupling enz; active = well fitted inhibition curve with a large enough effect in the main read-out, with a control signal flat, not every such curve was filed as active; inconclusive = small, poorly fitted or top-dose-only effect, or a change in a side signal; inactive = no such curve, though single readings can be large or run the other way
Casp7 cysteine: caspase-7 inhibition with cysteine present | shares compounds with Coupling enz | caspase-7 enzyme with cysteine, fluorogenic substrate, redox counterscreen | Potency, µM (titrated, usually from 57.5 µM), inactives show at the highest dose activity change, negative = inhibition, most hits filed as inhibitors | 60 tested, under 10 active
CASP7 redox cat: caspase-7 inhibition with catalase present | shares compounds with Coupling enz | 30 tested, under 10 active | AID 909 | Potency, µM (highest dose often 57.5 µM), without a hit: at the top dose activity, negative = inhibition, most hits filed as inhibitors | Caspase-7 Ac-DEVD-AFC fluorescence rate, catalase buffer
CASP1 redox cys: caspase-1 inhibition with cysteine present; shares compounds with Coupling enz; recombinant caspase-1, fluorogenic substrate, cysteine buffer; Potency, µM (doses to about 57.5 µM), for inactives: top-dose activity change, negative = inhibition, actives largely listed as inhibitors; 60 tested, under 10 active
An asterisk follows results filed as active; ? = inconclusive; . = no result shown. An excerpt weighted towards active compounds, which were near 3.2% of everything screened. Unless noted, calls come from the whole dose curve; as a rule, active = well fitted inhibition curve with a large enough effect in the main read-out, with a control signal flat; inconclusive = small, poorly fitted or top-dose-only effect, or a change in a side signal; inactive = no such curve, though single readings can be large or run the other way.

SMILES | GALK inh | VDR inh | USP1 inh | Coupling enz | PLK1 PBD inh | USP2a block | others
N#Cc1ccccc1OCC(=O)N1CCN(CC(=O)Nc2ccc(F)cc2)CC1 | . | -3% | -16% | . | -2% | 0%
COc1cccc(-n2c(/C=C/c3ccccc3O)nc3ccccc3c2=O)c1 | . | -23% | -3% | . | . | .
COc1cccc2c1C(=O)c1c(O)c3c(c(O)c1C2=O)CC(O)(C(C)=NO)CC3OC1CC(N)C(O)C(C)O1 (centres undefined) | . | -9% | 25µM* | . | ? | .
COc1ccc(CN2C(=O)NC(=O)/C(=C/c3ccoc3)C2=O)cc1 | -1% | -18% | -18% | 0 | 2.4µM* | ?
CCCCCN1C(=O)c2cc(OC)ccc2[C@@]2(C(=O)OCC)Cc3cc(Cl)ccc3[C@@H]12 | . | . | . | . | 4.7µM* | .
CC1=NN(c2ccccc2)C(=O)C1/C=C1\C(=O)NC(=O)N(c2cc(C)cc(C)c2)C1=O (centres undefined) | -4% | -17% | -2% | 19 | -9% | 3%
CC[N+](C)(CC)CCCCOc1ccc2c(c1)C(=O)c1cc(OCCCC[N+](C)(CC)CC)ccc1-2 | -2% | -16% | -8% | -1 | 11µM* | 2%
COc1cc2c(cc1O)-c1c(O)c(OC)cc3c1[C@H](C2)N(C)CC3 | . | . | . | -28 | . | . | CASP1 inh CRC=-14%;Casp7 confirm=-5%;Casp7 cysteine=-6%;CASP1 redox cys=3%
O=C1c2ccccc2-c2cc3ccccc3cc21 | . | -17% | -25% | . | 5% | .
Cn1c(O)c(C(=N)COc2ccccc2)c(=O)n(C)c1=O | -1% | 18% | -14% | 0 | -5% | 0%
CN1C(=O)C(=Cc2ccc(-c3cccc(Cl)c3)o2)C(=O)N(C)C1=O | . | . | . | 4 | . | 2%
CCCn1c(=O)n(C)c(=O)c2c(SCC(=O)NC34CC5CC(CC(C5)C3)C4)nc(CC(C)C)nc21 | 2% | -8% | -25% | -1 | 30µM* | 0%
O=C(O)c1ccc2c(c1)C1C(Cl)C(Sc3ccccc3[N+](=O)[O-])CC1C(c1cccc([N+](=O)[O-])c1)N2 (centres undefined) | 4% | 7% | ? | 2 | 19µM* | 4%
O=C(Cc1ccccc1)OCc1ccccc1 | . | -2% | 4% | . | -11% | 1%
CCNN | . | 0% | . | -5 | . | .
Cc1cc(/C=C2\C(=O)NC(=O)N(c3ccccc3F)C2=O)c(C)n1-c1cc(C(=O)O)cc(C(=O)O)c1 | . | -29% | 10% | 11 | ? | -1%
CCOC(=O)[C@]12Cc3ccccc3[C@H]1N(Cc1ccccc1)C(=O)c1cc(OC)ccc12 | . | . | . | . | -28% | .
CC(Oc1cc2oc(=O)c3c(c2cc1Cl)CCCC3)C(=O)NCc1ccccn1 (centres undefined) | -1% | -6% | -9% | 5 | 24µM* | 2%
CN1CCc2nc3sc(C(=O)NC4CC4)c(N)c3cc2C1 | 3% | 2% | -23% | -25 | -1% | -1%
CCN(CC)c1ccc(/C=C2\C(=O)NC(=O)N(Cc3ccco3)C2=O)cc1 | 2% | ? | -20% | 1 | ? | 3%
C[C@]12Cc3cn4c(nc3C=C1CC[C@H]1[C@@H]2CC[C@@]2(C)[C@H]1CC[C@@]2(O)C#N)nc1ccccc14 | . | . | . | . | . | . | CASP1 inh CRC=?;Casp7 confirm=?;Casp7 cysteine=?;CASP1 redox cys=?
O=C1NC(=O)N(Cc2ccccc2)C(=O)/C1=C\N1CCCc2ccccc21 | 0% | 35µM* | -18% | -7 | -20% | 4%
CCN(CC)c1ccc(/C=C2/C(=O)NC(=O)N(CC3CCCO3)C2=O)cc1 (centres undefined) | 4% | -3% | -12% | 3 | ? | 2%
Cn1ncnc2c(=O)n(C)c(=O)nc1-2 | 1.3µM* | -6% | 0.032µM* | -94* | ? | 1% | Casp1 catalase=1.1µM*;CASP1 inh CRC=2µM*;Casp7 confirm=4µM*;Casp7 cysteine=-17%;CASP7 redox cat=?;CASP1 redox cys=-15%
CCOC(=O)[C@]12Cc3cc4ccccc4cc3[C@H]1N(Cc1ccccc1)C(=O)c1cc(OC)ccc12 | . | . | . | . | 11µM* | .
Cc1cccc(N2C(=O)NC(=O)/C(=C\c3ccc4c(c3)CCCN4Cc3ccccc3)C2=O)c1 | -7% | ? | -27% | 5 | ? | 3%
COCCNC(=O)Cn1cc(C=C2C(=O)NC(=O)NC2=O)c2ccccc21 | 1% | -11% | -1% | 2 | 6.7µM* | 0%
CCCC(C)C1C(C#N)=C(N)Oc2c1c(=O)oc1ccccc21 (centres undefined) | -3% | -6% | -14% | 1 | -3% | 2%
O=C(c1ccccc1F)c1cn(CC(=O)N2CCCC2)c2ccccc12 | -1% | -19% | -19% | -1 | 3µM* | 0%
O=C1NC(=O)C(=Cc2ccccc2Oc2ccc(F)cc2)C(=O)N1 | -3% | 50µM* | -19% | 0 | 12µM* | 3%

Screens from PubChem.
